Bioassay records from PubChem.
This is a sample that favours compounds with a hit; in the whole collection about 4.6% have one here.
D1 PAM: human D1 dopamine receptor positive modulation | P21728 | HEK293 TREx D1 cells, calcium flux, dopamine EC20 potentiation | potentiation, % at 10 µM | actives 0.036% (n = 360,000); in the data active = potentiation above about 30%
TRHR agonist: TRH receptor (human) agonism; TRHR cells, calcium flux fluo-8, FDSS agonist mode; activation, % at 2 µM; actives 0.18% (n = 360,000)
Target sequence (P34981 whole entry, looked up): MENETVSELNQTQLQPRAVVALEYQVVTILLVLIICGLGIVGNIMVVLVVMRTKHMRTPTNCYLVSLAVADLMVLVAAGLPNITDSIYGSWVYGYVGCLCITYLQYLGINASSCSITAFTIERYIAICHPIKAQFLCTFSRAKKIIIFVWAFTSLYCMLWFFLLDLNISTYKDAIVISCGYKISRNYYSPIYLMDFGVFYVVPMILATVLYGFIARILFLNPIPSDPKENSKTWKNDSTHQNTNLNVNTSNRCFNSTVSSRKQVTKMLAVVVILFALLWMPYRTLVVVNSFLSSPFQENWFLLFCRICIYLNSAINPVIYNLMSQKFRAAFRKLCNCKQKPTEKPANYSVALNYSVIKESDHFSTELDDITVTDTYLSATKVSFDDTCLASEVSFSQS
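In this calcium-flux screen, cells bearing human TRHR are dye-loaded with fluo-8, baselined for 10 cycles, then exposed to library compounds; positive kinetic calcium responses during the agonist phase mark hits, with TRH as control.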
D1 antagonist: antagonists of human D1 dopamine receptor | P21728 | HEK293 TREx D1 cells, calcium flux, dopamine EC80; active compounds read low | activity change, negative = inhibition, % at 10 µM | actives 3.2% (n = 360,000) | AID 504652; in the data active = activity change below about -30%
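HEK293 T-REx cells expressing inducible, force-coupled D1 receptor; no-wash Ca dye, 30–90 min RT. Cmpd → 180 s read at 1 Hz → EC80 DA → 180 s read.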
D1 ag: agonists of human D1 dopamine receptor; actives 1% (n = 360,000); activation, % at 2 µM; AID 504660; P21728; HEK293 T-REx D1 cells, calcium flux, agonist mode
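Inducible HEK293 T-REx D1 cells, force-coupled to calcium signalling, were plated at 4000 cells/well with tetracycline and held overnight at 30 C. After no-wash calcium dye loading, compound-evoked calcium rise over 180 s flagged agonists.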
TRHR PAM: allosterically enhances the human TRH receptor. actives 0.66% (n = 360,000). TRHR cells, fluo-8 calcium fluorescence, EC20 TRH enhancement. enhancement, % at 2 µM; in the data active = enhancement above about 30%
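TRHR-expressing cells loaded with fluo-8 calcium dye were read kinetically (ex 480/em 530) during compound addition, then stimulated with an EC20 of TRH (10 nM final). Enhancement of the Gq-mediated intracellular calcium response was scored.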
Numbers stand for hits; 0 = inactive; - = not tested or not shown. Rule as the data show it, unless noted: active = activation above about 30%; inactive = the rest.

SMILES	D1 PAM	TRHR agonist	D1 antagonist	D1 ag	TRHR PAM
CCCOc1cccc(C(=O)Nc2cccc(-c3nc4ncccc4o3)c2C)c1	0	0	0	0	0
CCCc1ccc(-c2cc(NC(=O)CSc3n[nH]c(N)n3)n(-c3ccccc3)n2)cc1	0	0	0	32.9	0
N#CC(C#N)=C(Nc1ccc(F)cc1)SCc1cccc(F)c1	0	0	-44.1	33.7	0
CC(C)CCOc1ccc(Oc2nc(N(C)C)nc(N(C)C)n2)nn1	0	0	0	0	0
COc1ccc(NC(=O)CN(c2cccc(C)c2C)S(=O)(=O)c2ccccc2)cc1OC	0	0	0	0	0
COc1cc(OC)c(NC(=O)c2ccccc2F)cc1Cl	0	0	0	0	0
CCc1ccc(NC(=O)c2ccc(F)c(S(=O)(=O)N3CCC(C)CC3)c2)cc1	0	0	0	0	0
S=C(NCc1ccc2c(c1)OCO2)Nc1ccc2nsnc2c1	0	0	-33.1	34.1	0
CCOc1cc(C(=O)Nc2ccc([N+](=O)[O-])cn2)cc(OCC)c1OCC	0	0	-51	0	0
N#Cc1ccc(C[C@H](C(=O)O)N2C(=O)c3ccc(C(=O)O)cc3C2=O)cc1	0	0	0	0	0
Clc1ccc(CN(CC2CCCO2)C(c2cccs2)c2nnnn2C2CCCC2)cc1 (configuration not stated)	0	0	-53	0	0
CCNS(=O)(=O)c1ccc(NC(=O)Nc2ccccc2OC)cc1	0	0	0	0	0
COc1ccc(S(=O)(=O)N(CCc2ccccc2)CC(=O)NCc2ccccc2)cc1OC	0	0	0	0	0
COc1ccc(C)c2sc(N(CCCN(C)C)C(=O)c3ccc4c(c3)OCCO4)nc12	0	0	0	66	0
COc1cc(C(=O)N2CC(C)OC(C)C2)c([N+](=O)[O-])cc1OC (configuration not stated)	0	0	-51	0	0
O=C1c2ccccc2C(=O)N1CSc1nnnn1-c1ccccc1	0	0	0	0	0
CCOCCc1nnc(NC(=O)C(=O)c2cc(C)n(-c3ccc(C)c(C)c3)c2C)s1	0	0	0	0	0
CCOc1ccccc1NC(=O)COC(=O)/C=C/c1ccc(OC)c(OC)c1	0	0	-38.2	0	0
Cc1ccccc1CSCC(=O)N/N=C/c1cccs1	0	0	-41	0	0
CC1=C(C(=O)Nc2ccccc2C)C(c2ccccn2)n2ncnc2N1 (configuration not stated)	0	0	0	0	0
CCc1ccc(-n2c(=O)c3cccnc3n2CC(=O)NCc2ccccc2)cc1	0	0	0	0	0
COc1cccc(-c2noc(COc3cccc(C)c3C)n2)c1	0	0	0	0	0
CCOC(=O)c1c(C)c(C(=O)NCCc2ccc(OC)cc2)c(C)n1CC	0	0	0	0	0
Nc1nonc1-n1nnc(C(=O)N/N=C/c2ccccc2)c1CSc1ccc(Cl)cc1	0	0	-46	0	0
COc1ccc(NC(=O)c2oc3c(c2C)-c2nn(Cc4ccccc4Cl)cc2CC3)cc1OC	0	0	0	0	0
SMILES	D1 PAM	TRHR agonist	D1 antagonist	D1 ag	TRHR PAM
NC(=O)COc1cccc2cccnc12	0	0	-78.9	0	0
C=CCN=C1N[C@@H](c2ccc(Br)cc2)C(C(=O)OC)=C(C)N1Cc1ccccc1	0	0	0	31	0
COc1cc(-c2nc(SCC(=O)Nc3ccc(C)cc3)c(-c3ccc(F)cc3)[nH]2)cc(OC)c1OC	0	0	-34.8	0	0
CC(=O)c1ccc(O)c(CSc2nncn2C)c1	0	0	-32	0	0
Cc1c(C(=O)Nc2ccc(S(=O)(=O)N(C)C3CCN(C)CC3)cc2)oc2c(Cl)cccc12	0	0	-60	59	0
COC(=O)c1cc(OC)c(OC)cc1NC(=S)NC(=O)c1ccco1	0	0	-37.5	0	0
C(#Cc1ccccc1)C[N+]1(CC#Cc2cccc3ccccc23)CCCC1	0	0	0	0	0
O=C1CCCN1CCCNc1ncnc2c1[nH]c1ccc(Cl)cc12	0	0	-88.0	0	0
CCCCCn1c(=O)[nH]c2cc(C(=O)NCCCN(C)Cc3ccccc3)ccc2c1=O	0	0	0	0	0
CNc1nc(-c2ccc3c(c2)CCN3C(=O)c2ccccc2C)cs1	0	0	0	0	0
CCCCCOc1ccc(Br)cc1CSC(=N)N	0	0	0	30	0
Cc1cccc(N(C)C(=O)c2cc3c(=O)oc4ccc(C)cc4c3s2)c1	0	0	0	0	0
O=C(COC(=O)c1ccccc1SCC(=O)N1CCCC1)Nc1ccccc1	0	0	0	0	0
Cc1ccc(S(=O)(=O)N2CCOCC2)cc1NC(=O)COC(=O)CCC(=O)c1ccc(F)cc1	0	0	-31	0	0
CN1CCc2c(sc(NC(=O)c3ccco3)c2C(N)=O)C1	0	0	0	0	0
COc1ccc(N2CCN(C(=S)Nc3cccc(C)c3)CC2)cc1	0	0	-41	0	0
C=CCn1c(SCC(=O)Nc2ccc(OC)cc2)nnc1-c1cnccn1	32	0	0	0	0
CCC(=O)c1ccc(N2CCN(C(=O)c3ccccc3F)CC2)c(F)c1	0	0	0	38	0
Cc1cc(NS(=O)(=O)c2ccc(NS(=O)(=O)c3ccc(Br)cc3)cc2)no1	0	0	0	0	33.4
O=C(CCS(=O)(=O)c1cccc2nonc12)Nc1c(F)cccc1F	0	0	0	0	0
C#CCSc1ncc(-c2ccccc2)cn1	0	0	0	0	0
Cc1nn2c3c(cnc2c1-c1ccc(F)cc1)C(=O)CC(c1ccccc1)C3 (configuration not stated)	0	0	0	0	0
CCN(CCO)Cc1csc2cc(C)ccc12	0	0	0	0	0
CN(Cc1ccccc1)c1nnc(NC(=O)Nc2cccc(Br)c2)s1	0	0	0	0	0
